Experimental data published in PubChem BioAssay AID1347416 (National Center for Advancing Translational Sciences (NCATS), 2020).
Hit rate of the full screen: of about 4,100 compounds, about 1,600 (39%) were called active. Inconclusive results (about 25%) are left out. Calls come from the whole dose curve; as a rule, active = well fitted inhibition curve with a large enough effect; inconclusive = small, poorly fitted or top-dose-only effect; inactive = no such curve, though single readings can be large or run the other way. Some of the results follow. A call without a number means that no potency is given here.

assay: qHTS Validation assay for Inhibitors of Plasmodium falciparum Dd2 growth in vitro; note: nearly all actives have a fitted effect of over 70% in size; conditions: P. falciparum Dd2 in RBCs, SYBR Green growth, 72 h; series mostly up to 28.7 µM
How it was run: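 P. falciparum Dd2-infected red blood cells (2.5% hematocrit, 0.3% parasitemia) grown 72 h at 37 °C under 5% O2 with compounds in a titration, 29 uM to 0.5 nM final. Growth read as SYBR Green-1 fluorescence after ~16 h lysis; artesunate 300 nM as positive control.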
Potency is the fitted concentration of half-maximal effect.

Row | Compound | Potency
1 | O=C(Nc1cccc(C(F)(F)F)c1)O[C@@H]1CO[C@H]2[C@@H]1OC[C@@H]2NS(=O)(=O)c1cccs1 | inactive
2 | Cc1ccsc1CN1CCC(C(=O)N2CCCCCCNC(=O)CC2)CC1 | inactive
3 | CCCn1cnnc1CNC(=O)CC1C(=O)NCCN1Cc1ccoc1 (centres undefined) | inactive
4 | CC(=O)C1=C(c2ccccc2)N(C(C)=O)n2c(nnc2C2CCCCC2)S1 | 4.22 µM (active)
5 | CN(C1CCOCC1)C1CCN(C(=O)c2cccc(Cl)c2)CC1 | inactive
6 | COc1ccc(C(O)(CCC(C)C)C(CN2CCOCC2)c2ccc(Cl)cc2)cc1 (centres undefined) | 6.68 µM (active)
7 | Cc1ccc(C2Cn3nnc(-c4noc(-c5nn(C)c6ccccc56)n4)c3CO2)cc1 (centres undefined) | inactive
8 | CCOc1ccccc1C1NC(=O)N(CC(=O)Nc2ccc(OC)cc2)C2=C1C(=O)OC2 (centres undefined) | inactive
9 | O=C(NCc1ccccc1)N1CCC2(CC1)CC(N(C(=O)c1ccccc1)C1CC1)CCO2 (centres undefined) | inactive
10 | CS(=O)(=O)c1ccc(C(=O)Nc2ccc(-c3nc4ccccc4[nH]3)cc2)cc1 | 7.5 µM (active)
11 | COc1ccc(CNC(=O)CC[C@@H]2CNC(=O)[C@@H]3C[C@H](NCc4ccccc4)CN23)cc1 | inactive
12 | Cc1ccc(NC(=O)CCS(=O)(=O)c2ccc(Br)cc2)c(C)c1 | inactive
13 | CCOC(=O)c1cnc(-n2nc(C)cc2C)nc1NC1CCCC1 | 8.41 µM (active)
14 | C/C(=N\Nc1ncnc2sc(C)c(C)c12)c1ccccn1 | 1.33 µM (active)
15 | CN1CCN(C(=O)C(C)(C)Oc2nn(Cc3cccc(Cl)c3)c3ccccc23)CC1 | 7.69 µM (active)
16 | CC(=O)SC1CC(=O)N(c2c(C)cccc2C)C1=O (centres undefined) | inactive
17 | CCc1noc(-c2cn(C3CCN(C(=O)c4ccc(N(C)C)cc4)CC3)nn2)n1 | inactive
18 | CCCCN(CC)CCCNC(=O)c1ccc2c(c1)N(Cc1ccc(C)cc1)C(=O)c1ccccc1S2 | 1.88 µM (active)
19 | COc1ccccc1C(=O)N1CCC2(CC1)OC(=O)N(CCOc1ccccc1)C2(C)c1cccnc1 (centres undefined) | 9.44 µM (active)
20 | Cc1noc(-c2cn(C3CCN(C(=O)C(C)Oc4ccc(Cl)cc4)CC3)nn2)n1 (centres undefined) | inactive
21 | Cc1cccc(-c2cc(C3CCN(C(=O)Nc4ccccc4Cl)CC3)[nH]n2)c1 | inactive
22 | Cn1nc(-c2nncn2Cc2ccccc2)c2c1CCN(C(=O)c1[nH]nc3c1COc1ccccc1-3)C2 | inactive
23 | CCn1cc(S(=O)(=O)N2CCCOCCNC(=O)[C@@H]3CCC[C@@H]32)cn1 | inactive
24 | O=C(N[C@H]1CCOC[C@H]1C1CCOCC1)c1ccccc1-c1ccccc1 | inactive
25 | O=C(NC1CCCC1)N1CCC(Cc2nncn2CC2CC2)CC1 | inactive

Row | Compound | Potency
26 | CCN(CC)CCC(c1ccc2c(c1)OCO2)c1c(O)cc(OC)cc1OC (centres undefined) | 4.22 µM (active)
27 | COc1cc(O)c(C(CCN2CCCCC2)c2ccc3c(c2)OCO3)c(OC)c1 (centres undefined) | 1.33 µM (active)
28 | Cc1noc(C)c1CSc1nc2sc3c(c2c(=O)n1C)CCCC3 | 8.41 µM (active)
29 | CCN(C(=O)CSc1nc(-c2ccc(C(C)C)cc2)no1)c1cccc(C)c1 | 1.06 µM (active)
30 | COc1ccccc1Oc1ncccc1CNCc1c(F)cccc1Cl | inactive
31 | O=C(c1nc(-c2cccc(C(F)(F)F)c2)c2cnccn12)N1CCCC1 | 10.6 µM (active)
32 | COC(C)c1ccc(-c2cc(C(=O)O)cc(S(=O)(=O)NC(C)C)c2)cc1 (centres undefined) | inactive
33 | O[C@]1(c2ccccc2)CCN(Cc2ccco2)C[C@H]1N1CCCC1 | 8.41 µM (active)
34 | COc1cc2c(cc1OC)CN(C(=O)c1cccs1)CC2 | inactive
35 | CCC(=O)Nc1ccc2nnc(-c3ccc(C(=O)Nc4ccc5c(c4)OCCO5)cc3)n2c1 | 7.5 µM (active)
36 | N#Cc1ccc(CN2CC[C@@H]3C(=O)NCCCCCCN(Cc4ccncc4)[C@@H]3C2)cc1 | 10.6 µM (active)
37 | CCOc1ccc(-c2cc3c(=O)n(CCNC(=O)c4ccccc4OC)ccn3n2)cc1 | inactive
38 | O=c1cc(-c2cccnc2)oc2c(-c3ccccc3Oc3ccccc3)nccc12 | 17.2 µM (active)
39 | Cc1cc(C)n(CC(=O)N2C[C@@H](COc3ccccc3)[C@H](C(N)=O)C2)n1 | inactive
40 | COc1ccc(C(=O)NCc2nnc3ccc(-c4ccc(Cl)cc4)nn23)cc1F | inactive
41 | CCOc1ccc(-n2c(SCC(N)=O)nc3sc4c(c3c2=O)CCN(C)C4)cc1 | 15 µM (active)
42 | CCOc1ccc(C2=C(C(C)=O)Sc3nnc(C)n3N2C(C)=O)cc1 | 5.31 µM (active)
43 | CC1=C[C@@H](CNC(C)C)[C@H](C(C)C)C[C@H]1Cc1nnc(-c2ccc(C)cc2)o1 | 13.7 µM (active)
44 | CCc1ccc(CN(C(=O)c2cc3ccccc3oc2=O)C2CCS(=O)(=O)C2)cc1 (centres undefined) | inactive
45 | C/C(Cl)=C/Cc1c(C)[nH]c2c(ccc3ccccc32)c1=O | 0.842 µM (active)
46 | Cc1cc(Nc2cccc(C(F)(F)F)c2)nc2ccc(NC(=O)c3cncc(Br)c3)cc12 | 2.37 µM (active)
47 | COc1cccc(NC(=O)[C@@H]2C[C@H](c3cccc(C(F)(F)F)c3)N(Cc3cnn(C)c3)C2)c1 | inactive
48 | CC1=C(CC(=O)c2ccc(Cl)cc2)C(=O)c2ccccc2C1=O | 0.211 µM (active)
49 | Cc1cc(CN2CCC(CO)(Cc3ccccc3Cl)CC2)cc(C)c1O | 16.8 µM (active)
50 | CCC(C)NC(=O)C1CCC(CNS(=O)(=O)c2cccc3nsnc23)CC1 (centres undefined) | inactive

Row | Compound | Potency
51 | Cc1ccoc1C(=O)Nc1ccc(CC(=O)O)cc1 | inactive
52 | CNCC(=O)N1CCC2(CC1)CN(Cc1ccccc1)CC2CO (centres undefined) | inactive
53 | Cc1cc2nn(-c3ccc(F)cc3)nc2cc1N | inactive
54 | COc1ccc(-c2cc3c(=O)n(CCNC(=O)c4cc(OC)cc(OC)c4)ccn3n2)cc1 | inactive
55 | Cc1ccc(Cn2nnc(C(=O)Nc3ccc(F)c(F)c3)c2N)cc1 | inactive
56 | Cc1cccc(NC(=O)Cn2cnc(S(=O)(=O)N3CCCC3)c2)c1C | inactive
57 | CN(C)Cc1cc(CC2(NCc3ccc(C#N)cc3)COC2)no1 | inactive
58 | Cc1cc(C)c2oc(=O)cc(CN3CCCCC3)c2c1 | 13.3 µM (active)
59 | O=C1NCCCCCN(C(=O)c2ccsc2)[C@@H]2C[C@@H](C(=O)N3CCc4ccccc4C3)C[C@H]12 | inactive
60 | S=C(NCc1ccccc1)N1CCn2cccc2C1c1cccnc1 (centres undefined) | 9.44 µM (active)
61 | C=CCOC(=O)C(C#N)c1nc2ccccc2nc1N1CCC(C(=O)OCC)CC1 (centres undefined) | 2.37 µM (active)
62 | CCOc1ccc2nc(C)cc(Nc3ccc4c(c3)OCCO4)c2c1 | 6.68 µM (active)
63 | O=C(C1Cn2cccc2C(=O)N1Cc1ccccc1)N1CCN(c2ncccn2)CC1 (centres undefined) | inactive
64 | CCN(C(=O)c1cc2cc(Br)cc(OC)c2oc1=O)c1ccccc1 | inactive
65 | COC(=O)c1cc(C(=O)c2ccc(Cl)cc2Cl)cn1C | 13.3 µM (active)
66 | C=CCOC(=O)C1=C[C@@H](c2ccc(C(F)(F)F)cc2)[C@H](CCCO)[C@@H](OCC)O1 | 7.5 µM (active)
67 | c1ccc([C@H]2CN3CCSC3=N2)cc1 | inactive
68 | CC(=O)N1CCCC(c2nn(C)c(=O)n2C2CCCC2)C1 (centres undefined) | inactive
69 | COc1cccc(CN2C(=O)OC3(CCN(Cc4ccc5c(c4)CCO5)CC3)C2(C)c2cccnc2)c1 (centres undefined) | 4.73 µM (active)
70 | CCOC(=O)C1=C(C)N=c2s/c(=C/c3ccc(OCC(=O)O)cc3)c(=O)n2C1c1cc(OC)c(OC)c(OC)c1 (centres undefined) | 1.88 µM (active)
71 | O=C(NCc1ccccc1F)C1CCN(C(=O)c2ncn3c2COC(c2ccc(F)cc2)C3)CC1 (centres undefined) | inactive
72 | Oc1ccc(-c2ccccc2)cc1CN1CCCCCC1 | 0.266 µM (active)
73 | CCc1ccc(C2=CC(c3cccc(C)c3)n3c(nc4ccccc43)N2)cc1 (centres undefined) | 15 µM (active)
74 | N#Cc1ccccc1CN1CCC([C@@H]2CNC[C@H]2CO)CC1 | inactive
75 | COc1ccc(-n2nc(C)c([C@@H]3C=C[C@@H](NCc4ccc(N(C)C)cc4)C3)c2C)cc1 | 4.33 µM (active)

Row | Compound | Potency
76 | COc1cc(O)c(C(CCN2CCCC(C)C2)c2ccc(N(C)C)cc2)c(OC)c1 (centres undefined) | 1.68 µM (active)
77 | CCCN1CCC2(CCN(C(=O)c3cccc(Cl)c3)CC2)Oc2ccccc21 | inactive
78 | COC(=O)c1cc(O)cc(OC)c1Oc1cc(C)cc(O)c1C(=O)O | 4.22 µM (active)
79 | CN(c1ccccc1)c1cc(=O)c2ccnc(-c3ccncc3)c2o1 | inactive
80 | COc1ccc(NC(=O)c2cccc3c2CCN3C(=O)Nc2ccc(F)cc2)c(C)c1 | inactive
81 | Cn1c(=O)[nH]c2nnc(-c3ccc(Cl)c(Cl)c3)nc2c1=O | 8.41 µM (active)
82 | CCOCCOC1CCN(S(=O)(=O)c2c(C)noc2C)CC1 | inactive
83 | O=C(NC1CCCN(c2cc(-c3ccccc3)[nH]n2)C1)c1ccccc1 (centres undefined) | inactive
84 | Cc1cc(C)c(Cn2c(=O)n(CCCCC(=O)NCc3ccccc3Cl)c(=O)c3ccccc32)c(C)c1 | inactive
85 | CCc1cc(=O)n(CC(=O)Nc2ccccc2OC)c(-c2ccccc2)n1 | inactive
86 | Cc1ccc(OCc2nc(C3CCN(C(=O)c4c5c(nc6ccccc46)CCCC5)CC3)no2)cc1 | 9.44 µM (active)
87 | CC(C)CNC(=O)c1nc(-c2ccc(Cl)cc2)c2cnccn12 | 8.63 µM (active)
88 | Cc1ccc(C2=CC(c3ccc(Cl)cc3)n3nc(-c4ccc(C)cc4)nc3N2)cc1 (centres undefined) | 1.68 µM (active)
89 | COc1ccc(C2CC(c3cccs3)=NN2C(=O)c2ccc(Br)o2)cc1 (centres undefined) | 5.31 µM (active)
90 | COc1ccccc1C(=O)N1CCCN(c2nnc3cccc(C)n23)CC1 | inactive
91 | CC(C)(C)NC(=S)Nc1ccc(Nc2ccccc2)cc1 | inactive
92 | Cc1cccc(CC(=O)N2CCC3(CC2)CC(O)CCO3)c1 (centres undefined) | inactive
93 | CCOC(=O)C1CCN(C(=O)Cn2cnc3sc(C)c(S(=O)(=O)N4CCOCC4)c3c2=O)CC1 | inactive
94 | N=c1ccn(CC(=O)c2ccc(-c3ccccc3)cc2)cc1 | 0.944 µM (active)
95 | COc1ccccc1C(=O)NC1CCCN(c2cc(-c3ccc(F)cc3)[nH]n2)C1 (centres undefined) | inactive
96 | CC(C)C[C@H]1NC(=O)[C@@H]2C[C@@H](NC(=O)CS(=O)(=O)c3ccccc3)CCN2C1=O | inactive
97 | OC(CNCC1CCCO1)Cn1c2ccc(Cl)cc2c2cc(Cl)ccc21 (centres undefined) | 1.19 µM (active)
98 | COc1cc(C(=O)NC2CCCc3c2[nH]c2c(Cl)cccc32)cc(OC)c1OC (centres undefined) | 2.11 µM (active)
99 | CCN1CCN(Cc2ccc(NC(=O)c3ccc(C)c(NC(=O)c4c[nH]c5cc(C(F)(F)F)ccc5c4=O)c3)cc2C(F)(F)F)CC1 | 0.531 µM (active)
